Inconclusive results are not listed. Values without a mark were called inactive. Activity calls are given as the source filed them. Unless noted, calls follow the shape of the dose curve; as a rule, active = well fitted curve in the direction sought with a large enough effect in the repeat runs; inconclusive = weak or mixed curves; inactive = no such curve, though single readings can be large; an effect the other way counts as inactive or inconclusive.

Potency data for ten compounds are collected here from PubChem BioAssay (Tox21).

Assay [1] is described as follows: qHTS assay to identify small molecule agonists of the RXR signaling pathway - cell viability counter screen (AID 1159529). Also: nearly all actives have a fitted effect of over 50% in size. Also: potency is read from the fitted curve at half-maximal effect. Summed up: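 CellTiter-Glo luminescence gave viability in the wells also read for beta-lactamase. Cells (RXR-alpha-UAS-bla HEK 293T, 2% charcoal-stripped FBS medium) had 5 hr plating, then 16 hr compound exposure at 37 C; tetraoctyl ammonium bromide served as positive control.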

Assay [2] is described as follows: qHTS assay to identify small molecule antagonists of the retinoid acid receptor (RAR) signaling pathway - cell viability counter screen (AID 1159551). Also: nearly all actives have a fitted effect of over 35% in size. Summed up:
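C3RL4 cells were seeded overnight at 37 C, then treated with compounds plus 1 uM (final) retinol for 6 h at 37 C. Viability was read as ATP by CellTiter-Glo luminescence after 30 min at room temperature.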

A short description of assay [3]: qHTS assay to identify small molecule antagonists of the retinoic acid receptor (RAR) signaling pathway (AID 1159552; also: nearly all actives have a fitted effect of over 50% in size). Summed up:
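Luminescent RARE reporter read-out in C3RL4 cells: 6 hr co-treatment at 37 C of test compounds with retinol at 1 uM final. Cells plated overnight beforehand; luciferase reagent incubated 30 min at room temperature before reading.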

Assay [4] in a line: qHTS assay to identify small molecule agonists of the retinoic acid receptor (RAR) signaling pathway (AID 1159553). Summed up:
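C3RL4 cells carrying a RARE luciferase reporter were plated overnight at 37 C, then exposed to compounds in DMSO for 6 hr at 37 C and 5% CO2. Luminescence was read 30 min after luciferase reagent addition at room temperature.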

A short description of assay [5]: qHTS assay to identify small molecule antagonists of the estrogen related receptor (ERR) signaling pathway from Tox21 library - cell viability counter screen (AID 1224834). Also: nearly all actives have a fitted effect of over 30% in size. Also: potency is read from the fitted curve at half-maximal effect. Summed up: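 ERR reporter cells were plated 6 h before compound addition, then exposed to test compounds in DMSO for 17.5 h at 37 C. Viability was read as CellTiter-Fluor fluorescence after a 30-minute incubation at 37 C.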

Assay [6] concerns the target Luciferin 4-monooxygenase (Photinus pyralis) (UniProt P08659). In words: qHTS assay to identify small molecule inhibitors of firefly luciferase (AID 1224835). Also: series mostly up to about 120 µM; nearly all actives have a fitted effect of over 25% in size. Summed up: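 Inhibition of purified Photinus luciferase is measured by luminescence. Substrate levels (D-luciferin, ATP) sit at their KM values. Each compound is tested in a concentration series.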
The nature of assay [7]: qHTS assay to identify small molecule agonists of the constitutive androstane receptor (CAR) signaling pathway - cell viability counter screen (AID 1224836). Also: nearly all actives have a fitted effect of over 45% in size. Also: potency is read from the fitted curve at half-maximal effect. Summed up:
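Cell viability multiplexed with the CAR agonist screen: CellTiter-Fluor fluorescence after 23 hr at 37 C. HepG2-CYP2B6-hCAR cells got compounds at 15 concentrations with PK11195 at 0.75 uM final.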

Assay [8] can be described thus: qHTS assay to identify small molecule antagonists of the constitutive androstane receptor (CAR) signaling pathway - cell viability counter screen (AID 1224837). Also: nearly all actives have a fitted effect of over 45% in size. Also: potency is read from the fitted curve at half-maximal effect. Summed up:
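HepG2 cells stably expressing hCAR and a CYP2B6-2.2kb reporter were plated and pre-incubated 4 hr at 37 C/5% CO2, then given compounds at 15 concentrations plus 50 nM CITCO (final). After 23 hr, viability was read by CellTiter-Fluor fluorescence.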

Assay [9] can be described thus: qHTS assay to identify small molecule antagonists of the estrogen related receptor signaling pathway with the pleiotropic PPARgamma coactivator (PGC) from Tox21 10K library - cell viability counter screen (AID 1224840; active = well fitted cell-killing curve with a large enough effect in the repeat runs, not every such curve was filed as active; also: nearly all actives have a fitted effect of over 40% in size; also: potency is read from the fitted curve at half-maximal effect). Summed up: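 PGC/ERR cells were seeded at 2,000 cells/well and left 6 hours at 37 C/5% CO2 before pin-tool addition of compounds in DMSO. After 17.5 hours at 37 C, CellTiter-Fluor was added and fluorescence read 30 minutes later.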

Assay [10] deals with Thyrotropin receptor (Homo sapiens) (UniProt P16473). In words: qHTS assay to identify small molecule agonists of the thyroid stimulating hormone receptor (TSHR) signaling pathway (AID 1224843; calls by dose curve; also: nearly all actives have a fitted effect of over 45% in size). Summed up:
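HEK293 cells stably bearing the thyrotropin receptor were plated at 800 cells/well and challenged with compound (30 min, RT). Accumulated cAMP was quantified via cAMP-d2 competing for cryptate-tagged antibody.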

Assay [11] in a line: qHTS assay to identify small molecule antagonists of the estrogen related receptor signaling pathway with the pleiotropic PPARgamma coactivator (PGC) from Tox21 10K library (AID 1224841; call rule not given here; also: actives are mostly falling curves and most rising ones were filed inactive; nearly all actives have a fitted effect of over 50% in size; also: potency is read from the fitted curve at half-maximal effect). Summed up: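 PGC/ERR reporter cells were seeded at 2,000 cells/well and held 6 hours at 37 C/5% CO2 before pin-tool addition of compounds in DMSO. After 18 hours at 37 C, One-Glo was added and luminescence read after 30 minutes at room temperature.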

Assay [12] is described as follows: qHTS assay to identify small molecule agonists of the estrogen related receptor signaling pathway with the pleiotropic PPARgamma coactivator (PGC) from Tox21 10K library (AID 1224842). Also: nearly all actives have a fitted effect of over 15% in size. Summed up:
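Luminescence from One-Glo (30 min, room temperature) measured after PGC/ERR cells had 18 h at 37 C with pinned compound (23 nL in DMSO). Cells had been seeded at 2,000 per well and pre-incubated 6 h.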

For assay [13], the target named is Nuclear receptor subfamily 1 group I member 3 (Homo sapiens) (UniProt Q14994). The assay can be described thus: qHTS assay to identify small molecule antagonists of the constitutive androstane receptor (CAR) signaling pathway (AID 1224838). Also: nearly all actives have a fitted effect of over 40% in size. Summed up: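 HepG2 cells stably co-transfected with hCAR and a CYP2B6-2.2kb luciferase reporter were seeded 4 h before compound addition at 15 concentrations. Cells were stimulated with 50 nM CITCO (final) for 24 h at 37 C; luciferase luminescence was then read.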
Chain of Nuclear receptor subfamily 1 group I member 3 (Homo sapiens) (Q14994 whole entry, looked up): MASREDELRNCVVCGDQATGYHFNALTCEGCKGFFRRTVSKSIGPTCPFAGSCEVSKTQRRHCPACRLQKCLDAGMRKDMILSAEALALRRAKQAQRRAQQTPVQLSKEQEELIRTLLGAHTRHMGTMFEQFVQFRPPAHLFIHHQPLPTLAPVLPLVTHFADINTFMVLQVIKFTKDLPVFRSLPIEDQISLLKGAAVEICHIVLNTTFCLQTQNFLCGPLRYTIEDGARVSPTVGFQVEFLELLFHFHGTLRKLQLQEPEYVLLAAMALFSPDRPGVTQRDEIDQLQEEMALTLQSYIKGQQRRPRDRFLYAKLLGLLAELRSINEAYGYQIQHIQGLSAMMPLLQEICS

Chain of Luciferin 4-monooxygenase (Photinus pyralis) (P08659 whole entry, looked up): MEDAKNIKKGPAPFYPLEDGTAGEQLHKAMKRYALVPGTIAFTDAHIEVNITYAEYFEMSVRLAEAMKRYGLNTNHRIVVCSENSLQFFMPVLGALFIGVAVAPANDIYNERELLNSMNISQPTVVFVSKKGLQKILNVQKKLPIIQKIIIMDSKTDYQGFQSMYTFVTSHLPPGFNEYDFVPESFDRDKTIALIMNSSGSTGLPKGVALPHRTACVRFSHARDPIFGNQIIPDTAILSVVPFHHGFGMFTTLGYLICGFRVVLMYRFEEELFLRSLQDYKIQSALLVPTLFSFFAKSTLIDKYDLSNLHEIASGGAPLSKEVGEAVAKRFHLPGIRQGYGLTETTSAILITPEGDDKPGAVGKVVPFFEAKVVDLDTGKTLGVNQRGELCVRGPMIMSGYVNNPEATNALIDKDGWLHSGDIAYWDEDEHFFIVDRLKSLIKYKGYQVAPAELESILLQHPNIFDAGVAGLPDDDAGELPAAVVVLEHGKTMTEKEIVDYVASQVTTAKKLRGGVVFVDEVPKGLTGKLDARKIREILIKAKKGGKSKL
Chain of Thyrotropin receptor (Homo sapiens) (P16473 whole entry, looked up): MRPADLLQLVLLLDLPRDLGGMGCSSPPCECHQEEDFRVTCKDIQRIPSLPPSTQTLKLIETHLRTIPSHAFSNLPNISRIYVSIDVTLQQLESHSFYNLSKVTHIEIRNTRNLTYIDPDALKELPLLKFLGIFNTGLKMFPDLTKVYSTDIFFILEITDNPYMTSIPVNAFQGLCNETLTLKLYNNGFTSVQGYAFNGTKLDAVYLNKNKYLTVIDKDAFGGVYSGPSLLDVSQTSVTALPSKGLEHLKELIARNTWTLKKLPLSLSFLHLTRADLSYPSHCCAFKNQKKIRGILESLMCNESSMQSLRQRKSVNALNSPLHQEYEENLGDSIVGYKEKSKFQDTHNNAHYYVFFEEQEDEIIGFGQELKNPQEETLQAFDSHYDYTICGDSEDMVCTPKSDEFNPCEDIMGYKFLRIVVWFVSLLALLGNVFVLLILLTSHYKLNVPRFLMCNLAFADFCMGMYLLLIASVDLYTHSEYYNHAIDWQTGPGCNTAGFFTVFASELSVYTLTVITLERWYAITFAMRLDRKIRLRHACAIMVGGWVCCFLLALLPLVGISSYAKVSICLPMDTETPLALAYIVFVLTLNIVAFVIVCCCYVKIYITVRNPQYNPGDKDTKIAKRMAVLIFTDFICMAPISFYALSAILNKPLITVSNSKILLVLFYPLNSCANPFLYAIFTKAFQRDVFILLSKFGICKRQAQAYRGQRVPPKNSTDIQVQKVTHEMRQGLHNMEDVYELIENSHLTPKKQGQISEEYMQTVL

For the compound `O=C(O)CC(=O)C(=O)O`, the Potency result in assay [1], in [2], in assay [3], in [4], in [5] and in assay [6] was “inactive” each time. Also, the Potency entry in assay [7], in assay [8], in [9] and in [10] was “inactive” throughout.
For the compound `COc1ccc(C)cc1[N+](=O)[O-]`, the Potency entry in assay [1], in [2], in [3], in assay [4], in assay [5] and in assay [6] was “inactive” throughout. For the same compound, the Potency entry in assay [7], in assay [8], in assay [9], in assay [11], in [12] and in assay [10] was “inactive” each time.
As for `ClCCOCCOCCCl`, the Potency entry in assay [1], in [2], in [3], in [4], in assay [5] and in assay [6] was “inactive” in each case. In addition, the Potency entry in assay [7], in [8], in assay [9], in assay [11], in assay [12] and in [10] was “inactive” throughout.
Consider `Cc1cccc(C)c1OCC(=O)N[C@@H](Cc1ccccc1)[C@@H](O)C[C@H](Cc1ccccc1)NC(=O)[C@H](C(C)C)N1CCCNC1=O`, for which the Potency in [1] is 23.9 µM (active); in [5], 21.1 µM (active); in [7], 18.8 µM (active); in assay [8], 13.3 µM (active); in assay [9], 33.5 µM (active); in [11], 13.3 µM (active). The Potency result in assay [2], in [3], in assay [4], in [6], in assay [12] and in assay [10] was “inactive” each time.
On to `O=C1C(O)=C(O)C(=O)C(O)=C1O`, for which the Potency result in assay [1], in assay [2], in [3], in [4], in [5] and in assay [6] was “inactive” throughout. Also, the Potency result in assay [7], in [13], in assay [9] and in [10] was “inactive” throughout.
Regarding `CCCCCCCCCCCC(=O)OC[C@@H](O)[C@H]1OC[C@H](OCCO)[C@H]1OCCO`, the Potency entry in assay [1], in [2], in assay [3], in [4], in assay [6] and in assay [7] was “inactive” each time. The Potency result in assay [8], in assay [13], in [9] and in assay [10] was “inactive” each time.
`NCc1ccccc1Sc1ccccc1CO`: the Potency result in assay [1], in assay [2], in assay [3], in assay [4], in [5] and in [7] was “inactive” in each case. The Potency result in assay [8], in assay [13], in [9] and in assay [10] was “inactive” each time.
In the case of `Cc1ccc(C(C)OC(=O)C2(C)CCC(C(=O)O)C2(C)C)cc1` (stereo not given), the Potency entry in assay [1], in assay [2], in [3], in assay [4], in assay [5] and in [7] was “inactive” throughout. In addition, the Potency result in assay [8], in [9] and in assay [10] was “inactive” in each case.
Take `CCNc1cc(O)ccc1C`: the Potency entry in assay [1], in assay [2], in assay [3], in [4], in assay [6] and in assay [7] was “inactive” each time. Also, the Potency result in assay [8], in [13], in assay [9], in [11] and in [12] was “inactive” in each case.
Regarding `Cc1ccccc1S(=O)(=O)O`, the Potency result in assay [1], in assay [2], in assay [3], in assay [4], in [5] and in assay [6] was “inactive” in each case. In addition, the Potency result in [8], in [9] and in assay [10] was “inactive” each time.
